According to PubChem BioAssay (NCATS):
Inconclusive results are not listed. A call without a number means that no potency is given here. Calls of active or inactive are those of the source. Calls follow the shape of the dose curve; as a rule, active = well fitted curve in the direction sought with a large enough effect; inconclusive = small, poorly fitted or top-dose-only effect, or another doubt; inactive = no such curve, though single readings can be large; an effect the other way counts as inactive or inconclusive.

Columns and labels:
[1] = Cell Viability - LYMP2-014 (AID 983); also: nearly all actives have a fitted effect of over 50% in size; also: potency is read from the fitted curve at half-maximal effect
Method in brief: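 LYMP2-014 human lymphoblastoid cells, 2500/well, treated 24 h at 37 C in complete medium; viability by CellTiter-Glo ATP luminescence after 30 min at room temperature. AC50 from Hill fits of qHTS concentration-response; tetraoctylammonium bromide positive control.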

[2] = Cell Viability - LYMP2-016 (AID 984); also: nearly all actives have a fitted effect of over 55% in size; also: potency is read from the fitted curve at half-maximal effect
Method in brief: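 Cells were seeded at 2500 per well and rested 5 hr before a 24 hr compound exposure at 37 C. Viability was then gauged as cellular ATP by luciferase luminescence, with AC50 values fitted to the Hill equation.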

[3] = Cell Viability - LYMP2-018 (AID 985); also: nearly all actives have a fitted effect of over 50% in size; also: potency is read from the fitted curve at half-maximal effect
Method in brief: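 Human lymphoblastoid LYMP2-018 cells, 2500/well, settled 5 hr at 37 C then exposed to compound 24 hr at 37 C; intracellular ATP measured by CellTiter-Glo luminescence. AC50 from Hill-equation concentration-response fits.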

[4] = Cell Viability - LYMP2-026 (AID 989); also: nearly all actives have a fitted effect of over 50% in size; also: potency is read from the fitted curve at half-maximal effect
Method in brief: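 Human lymphoblastoid LYMP2-026 cells, 2500/well, exposed to compound 24 h at 37 C in complete medium. Viability as intracellular ATP by CellTiter-Glo luminescence; AC50 from Hill fits of qHTS concentration-response.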

[5] = Cell Viability - LYMP1-002 - Assay at 24 hr (AID 993)
Method in brief: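 Human lymphoblastoid LYMP1-002 cells (2500/well) treated 24 h at 37 °C; viability as intracellular ATP by CellTiter-Glo luminescence. Tetraoctylammonium bromide as positive control; AC50 from Hill-equation fits of qHTS concentration-response.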

[6] = Cell Viability - LYMP2-012 (AID 982);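 also: cellular ATP by luciferase luminescence where a drop means cytotoxicity; cells exposed to compound for one day before reading; nearly all actives have a fitted effect of over 55% in size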; also: potency is read from the fitted curve at half-maximal effect
[7] = Cell Viability - LYMP2-020 (AID 986); also: nearly all actives have a fitted effect of over 55% in size; also: potency is read from the fitted curve at half-maximal effect
Method in brief: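 Human lymphoblastoid LYMP2-020 cells (2500/well) preincubated 5 h at 37 C, then treated 24 h at 37 C. Viability measured as intracellular ATP by CellTiter-Glo luminescence after 30 min at room temperature; AC50 from Hill fits.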

[8] = Cell Viability - LYMP2-022 (AID 987); also: nearly all actives have a fitted effect of over 55% in size; also: potency is read from the fitted curve at half-maximal effect
Method in brief: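 LYMP2-022 lymphoblastoid cells (2500/well, complete medium) were treated with compounds for 24 hours at 37 C; intracellular ATP was then read by CellTiter-Glo luminescence after 30 min at room temperature. AC50 values were derived from Hill-equation fits.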

[9] = Cell Viability - LYMP2-024 (AID 988); also: nearly all actives have a fitted effect of over 60% in size; also: potency is read from the fitted curve at half-maximal effect
Method in brief: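 Human lymphoblastoid LYMP2-024 cells (2500/well) rested 5 hr, then treated with compound for 24 hr at 37 C in complete medium. Viability was measured as intracellular ATP by CellTiter-Glo luminescence. AC50 values came from Hill-equation fits.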

[10] = biological target: Alpha-galactosidase A (Homo sapiens) (UniProt P06280); test: Counterscreen for Glucocerebrosidase Inhibitors: qHTS Assay for Human alpha-Galactosidase at pH 4.5 (AID 992)
Method in brief: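 Read-out is 4-methylumbelliferone fluorescence (365 nm excitation, 440 nm emission) after a pH 10 NaOH/glycine stop. Reactions held 2 nM enzyme and 80 uM substrate at pH 4.5 for 20 min at room temperature.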

Sequence of Alpha-galactosidase A (Homo sapiens) (P06280 whole entry, looked up): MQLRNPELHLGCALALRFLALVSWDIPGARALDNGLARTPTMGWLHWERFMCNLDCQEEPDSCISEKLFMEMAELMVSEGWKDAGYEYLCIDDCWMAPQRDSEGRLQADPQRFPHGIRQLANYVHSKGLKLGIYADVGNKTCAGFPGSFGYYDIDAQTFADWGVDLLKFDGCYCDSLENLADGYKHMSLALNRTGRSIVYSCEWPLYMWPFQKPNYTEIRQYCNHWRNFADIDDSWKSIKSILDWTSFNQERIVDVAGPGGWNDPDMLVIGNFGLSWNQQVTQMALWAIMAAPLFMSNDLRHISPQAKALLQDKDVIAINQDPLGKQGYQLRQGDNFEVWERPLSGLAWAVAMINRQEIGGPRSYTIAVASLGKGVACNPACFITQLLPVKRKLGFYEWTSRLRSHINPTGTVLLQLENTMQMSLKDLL

| Compound | Potency [1] | Potency [2] | Potency [3] | Potency [4] | outcome [5] | Potency [6] | Potency [7] | Potency [8] | Potency [9] | outcome [10] |
| --- | --- | --- | --- | --- | --- | --- | --- | --- | --- | --- |
| CCOc1ccc2c(c1)C(C)=CC(C)(C)N2 | inactive | inactive | inactive | inactive | inactive |  |  |  |  |  |
| CC1=C(/C=C/C(C)=C/C=C/C(C)=C/CO)C(C)(C)CCC1 |  |  | 50.1 µM (active) |  | inactive | 50.1 µM (active) | 50.1 µM (active) | 39.8 µM (active) | 50.1 µM (active) |  |
| CC(C)(C)NC(=O)[C@@H]1C[C@@H]2CCCC[C@@H]2CN1C[C@@H](O)[C@H](Cc1ccccc1)NC(=O)[C@H](CC(N)=O)NC(=O)c1ccc2ccccc2n1 |  |  |  |  |  | 50.1 µM (active) |  | 50.1 µM (active) |  |  |
| CN=C(NC#N)Nc1ccc(C2=NNC(=O)C[C@@H]2C)cc1 |  |  |  |  |  |  |  |  |  | inactive |
| Nc1ccn([C@H]2CS[C@@H](CO)O2)c(=O)n1 | inactive | inactive | inactive | inactive | inactive | inactive | inactive | inactive | inactive |  |
| O=CCCCC=O | 25.1 µM (active) | 25.1 µM (active) | 20 µM (active) | 25.1 µM (active) | inactive | 15.8 µM (active) | 15.8 µM (active) | 10 µM (active) | 12.6 µM (active) |  |
| CC1=C2[C@@H]([C@H](C)CC[C@H]2/C=C(\C)C(=O)O)[C@H](O)C1 | inactive | inactive | inactive | inactive | inactive | inactive | inactive | inactive | inactive |  |
| CCCCC/C=C\C/C=C\CCCCCCCC(=O)O | inactive | inactive | inactive | inactive | inactive | inactive | inactive | inactive | inactive |  |
| CC(O)CO (stereo not drawn) | inactive | inactive | inactive | inactive | inactive | inactive | inactive | inactive | inactive |  |
| O=C(O)CCC(=O)C(=O)O | inactive | inactive | inactive | inactive | inactive | inactive | inactive | inactive | inactive |  |
| CC(C)=O | inactive | inactive | inactive | inactive | inactive | inactive | inactive | inactive | inactive |  |
| CCCCCCCC/C=C\CCCCCCCC(=O)O | inactive | inactive | inactive | inactive | inactive | inactive | inactive | inactive | inactive |  |
| IC(I)I | inactive | inactive | inactive | inactive | inactive | inactive | inactive | inactive | inactive |  |
| COc1ccc(CCNC[C@H](O)c2ccc(O)cc2)cc1OC |  |  |  |  |  |  |  |  |  | inactive |
| CCOC(C)=O | inactive | inactive | inactive | inactive | inactive | inactive | inactive | inactive | inactive |  |
| O=S(=O)(O)O | inactive | inactive | inactive | inactive | inactive | inactive | inactive | inactive | inactive |  |
| CC[N+](C)(C)Cc1ccccc1Br |  |  |  |  |  |  |  |  |  | inactive |
| CCCCCCCC(=O)O | inactive | inactive | inactive | inactive | inactive | inactive | inactive | inactive | inactive |  |
| Cc1ccccc1 | inactive | inactive | inactive | inactive | inactive | inactive | inactive | inactive | inactive |  |
